Inconclusive results are not listed. Active and inactive are the calls of the source. Calls come from the whole dose curve; as a rule, active = well fitted inhibition curve with a large enough effect; inconclusive = small, poorly fitted or top-dose-only effect; inactive = flat fitted curve, though single readings scatter.
Key:
Assay in all cases: Cytotoxic Profiling of Annotated Libraries Using Quantitative High-Throughput Screening (AID 1296008); note: nearly all actives have a fitted effect of over 60% in size
Settings in all cases: Five cell lines viability, CellTiter-Glo ATP luminescence, 48-72 h; max response: hits give low values
CRL-7250 = normal cell line; tested on: CRL-7250
Method in brief: (§1)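 Compounds were pin-transferred onto cells and incubated 48 or 72 hr at 37 degree Celsius, 95% humidity. CellTiter-Glo was added, plates sat 10 min at room temperature, then ATP-coupled luminescence was imaged as the viability read-out.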

HEK293 = tested on: HEK293
Method in brief: as §1

HaCat = tested on: HaCat
Method in brief: as §1

KB-3-1 = tested on: KB-3-1
Method in brief: as §1

NIH3T3 = tested on: NIH3T3
Method in brief: as §1
% is set by controls: 0 for no effect and ±100 for the full control effect; potency is the fitted concentration of half-maximal effect.

CNC(=O)c1ccc2c(c1)CCO[C@H]2CCN1CCN(c2ccc(C(N)=O)cc2)CC1
inactive: max response (CRL-7250) 0.998% | max response (HEK293) 3.1% | outcome (HaCat) | max response (KB-3-1) -1.44% | outcome (NIH3T3)

C[C@]1(OC(=O)/C=C/c2ccccc2)C[C@@H](O)[C@]2(O)C=CO[C@@H](O[C@@H]3O[C@H](CO)[C@@H](O)[C@H](O)[C@H]3O)[C@@H]21
inactive: max response (CRL-7250) -4.65% | max response (HEK293) 3.08% | outcome (HaCat) | max response (KB-3-1) 8.76% | outcome (NIH3T3)

CC1C2=CC(=O)OC2(O)CC2C1C(O)CC1C(C)(CO)CCCC21C (stereo not given)
inactive: outcome (CRL-7250) | max response (HEK293) 2.57% | outcome (HaCat) | max response (KB-3-1) 0.829% | outcome (NIH3T3)

CC1CC(=O)C2=C(O1)OC1(C)CCC3C(C)(C)C4OC4C(=O)C3(C)C1C2 (stereo not given)
inactive: outcome (CRL-7250) | max response (HEK293) 1.32% | outcome (HaCat) | outcome (KB-3-1) | max response (NIH3T3) -0.441%

CN1CCN(C(=O)c2cc3cc(Cl)ccc3[nH]2)CC1
inactive: max response (CRL-7250) -2.46% | max response (HEK293) -8.86% | outcome (HaCat) | max response (KB-3-1) -0.0663% | outcome (NIH3T3)

C/C=C1\[C@H](O[C@@H]2O[C@H](CO)[C@@H](O)[C@H](O)[C@H]2O)OC=C(C(=O)OCCc2ccc(O)cc2)[C@H]1CC(=O)OCCc1ccc(O)cc1
inactive: max response (CRL-7250) 0.139% | max response (HEK293) -2.9% | outcome (HaCat) | max response (KB-3-1) -0.75% | max response (NIH3T3) -3.77%

C=C[C@H]1[C@H](O[C@@H]2O[C@H](CO)[C@@H](O)[C@H](O)[C@H]2O)OC=C(C(=O)OC)[C@H]1CCO
inactive: max response (CRL-7250) -6.38% | max response (HEK293) 2.87% | outcome (HaCat) | max response (KB-3-1) 5.52% | max response (NIH3T3) -6.64%

COc1ccc(/C=C/C(N)=O)cc1OC
inactive: outcome (CRL-7250) | max response (HEK293) 3.65% | outcome (HaCat) | outcome (KB-3-1) | max response (NIH3T3) 3.68%

CCCN1CCC[C@@H](c2cccc(S(C)(=O)=O)c2)C1
inactive: max response (CRL-7250) -1.62% | max response (HEK293) -20.6% | max response (HaCat) -5% | max response (KB-3-1) -6.47% | outcome (NIH3T3)

O=C(NC1Cc2ccccc2N(C[C@@H](O)CO)C1=O)c1cc2cc(Cl)sc2[nH]1 (stereo not given in full)
active: Potency (HEK293) 16.4 µM
inactive: max response (CRL-7250) -1.76% | max response (HaCat) -0.0172% | max response (KB-3-1) 3.62% | outcome (NIH3T3)

CC(/C=C/C=C(\C)C(=O)O[C@@H]1O[C@H](CO[C@@H]2O[C@H](CO)[C@@H](O)[C@H](O)[C@H]2O)[C@@H](O)[C@H](O)[C@H]1O)=C\C=C\C=C(C)\C=C\C=C(/C)C(=O)O[C@@H]1C[C@](O)(C(=O)O)C[C@@H](O)[C@H]1OC(=O)/C=C/c1ccc(O)c(O)c1
inactive: max response (CRL-7250) -12.4% | max response (HEK293) 2.1% | max response (HaCat) 1.58% | max response (KB-3-1) 5.86% | outcome (NIH3T3)

C=CC(C)(O)CC/C=C(\C)C1CC=C(C)C(=O)O1 (stereo not given)
inactive: outcome (CRL-7250) | max response (HEK293) -4.28% | outcome (HaCat) | max response (KB-3-1) 2.69% | outcome (NIH3T3)

CC1(C)CC[C@]2(C(=O)O)CC[C@]3(C)C(=CCC4[C@@]5(C)C[C@H](O)[C@H](O[C@@H]6O[C@H](CO)[C@@H](O)[C@H](O)[C@H]6O)[C@@](C)(CO)C5[C@H](O)C[C@]43C)[C@@H]2C1 (stereo not given in full)
inactive: max response (CRL-7250) 3.07% | max response (HEK293) 0.861% | outcome (HaCat) | max response (KB-3-1) 3.96% | outcome (NIH3T3)

CC(NC(=O)c1ccccc1N)C(=O)O (stereo not given)
inactive: max response (CRL-7250) 2.02% | max response (HEK293) 4.67% | outcome (HaCat) | max response (KB-3-1) 9.06% | max response (NIH3T3) 0.106%

C[C@@H]1O[C@@H](O[C@H]2[C@H](O[C@H]3[C@H](O[C@H]4CC[C@@]5(C)C(CC[C@]6(C)C5CC=C5[C@@H]7CC(C)(C)C[C@@H](O)[C@]7(C)CC[C@]56C)[C@@]4(C)CO)O[C@H](C(=O)O)[C@@H](O)[C@@H]3O)O[C@H](C(=O)O)[C@H](O)[C@@H]2O)[C@H](O)[C@H](O)[C@H]1O (stereo not given in full)
inactive: max response (CRL-7250) -5.52% | max response (HEK293) -6.47% | outcome (HaCat) | max response (KB-3-1) -1.92% | outcome (NIH3T3)

From PubChem BioAssay (NCATS)
